Here are results for 16 compounds from PubChem BioAssay (NCATS).

In one assay the test system is Es-2. The assay is described as follows: Primary qHTS to identify gynecologic anti-cancer compounds using libraries of approved drugs and bioactive compounds (AID 1345084). Note: % is set by controls: 0 for no effect and ±100 for the full control effect; nearly all actives have a fitted effect of over 55% in size. To be noted: Gynecologic cancer cell panel viability, ATPlite luminescence, 48 h; series mostly up to 57.5 µM. The method in brief:
(§1)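 Measured: luminescence after ATPlite addition (15 min, RT). Exposure: 48 h, 37 C, 5% CO2.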
Background: qHTS replaces the single test concentration by a dilution series.

The subject of a further assay is HeLa. The description is as above. The note with it: Gynecologic cancer cell panel viability, ATPlite luminescence, 48 h; series mostly up to 57.5 µM. Summed up:
as §1

In a further assay the test system is Hek293T. The assay is described as above. To be noted: Gynecologic cancer cell panel viability, ATPlite luminescence, 48 h, control line for the selectivity index; series mostly up to 57.5 µM. Summed up:
as §1

The next assay concerns JEG-3. Described as above. To be noted: Gynecologic cancer cell panel viability, ATPlite luminescence, 48 h; series mostly up to 57.5 µM. The method in brief: as §1
(ATP-based viability assays read luminescence as a measure of living cells.)

Another assay deals with OV90. The description is as above. The note with it: Gynecologic cancer cell panel viability, ATPlite luminescence, 48 h; series mostly up to 57.5 µM. The method in brief: as §1
The next assay has as its system PA-1. The description is as above. To be noted: Gynecologic cancer cell panel viability, ATPlite luminescence, 48 h; series mostly up to 57.5 µM. The method in brief:
as §1

Another assay relates to SKOV3. Described as above. To be noted: Gynecologic cancer cell panel viability, ATPlite luminescence, 48 h; series mostly up to 57.5 µM. Summed up: as §1
The next assay concerns Tov-21-G. Described as above. The note with it: Gynecologic cancer cell panel viability, ATPlite luminescence, 48 h; series mostly up to 57.5 µM. The method in brief: as §1
A further assay relates to Tov112D. The description is as above. To be noted: Gynecologic cancer cell panel viability, ATPlite luminescence, 48 h; series mostly up to 57.5 µM. The method in brief:
as §1

The nature of assay [1]: Drug repurposing screens with cells derived from glioblastoma tumor samples (AID 1345199). For activity, negative = cell killing: % is set by controls: 0 for no effect and ±100 for the full control effect. Note: nearly all actives have a fitted effect of over 40% in size. Note: potency is the fitted concentration of half-maximal effect. The note with it: GBM patient neurospheres viability, ATP luminescence, 48 h. The method in brief: (§2)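 Four patient lines of CD133+ GBM neurospheres were screened at several concentrations; hits were retested in those lines plus three slower-growing GBM lines, using 48-hour treatment and ATP-based viability.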

Assay [2] addresses Nuclear receptor subfamily 1 group I member 2 (Rattus norvegicus) (UniProt Q9R1A7). The assay is described as follows: qHTS assay for small molecule activators of the rat pregnane X receptor (rPXR) signaling pathway (AID 651751; call rule not given here; note: 0% is about no effect). To be noted: rPXR reporter cells, luciferase (One-Glo), 24 h.
Assay [3] in a line: qHTS assay for small molecule activators of the human pregnane X receptor (PXR) signaling pathway (AID 720659; call rule not given here; note: 0% is about no effect).
Another assay concerns astro. The assay is described as follows: Drug repurposing screens with cells derived from glioblastoma tumor samples (AID 1345199). For activity, negative = cell killing: % is set by controls: 0 for no effect and ±100 for the full control effect. Note: nearly all actives have a fitted effect of over 40% in size. Note: potency is the fitted concentration of half-maximal effect. To be noted: viability, ATP luminescence, 48 h; series mostly up to 45.9 µM. Summed up: as §2
The mark [4] stands for this setting: at 45.9 µM (top of the series), tumour line B.
[5] abbreviates: at 45.9 µM (top of the series), tumour line D.
The mark [6] stands for this setting: at 46 µM (top of the series), tumour line A.

Where “and” joins values, the source holds several entries; their conditions need not be identical. Equal values may be shown once. Values without a mark were called inactive. Results filed as inconclusive are left out. Calls of active or inactive are those of the source. Unless noted, calls come from the whole dose curve; as a rule, active = well fitted curve in the direction sought with a large enough effect; inconclusive = small, poorly fitted or top-dose-only effect, or another doubt; inactive = no such curve, though single readings can be large; an effect the other way counts as inactive or inconclusive.

Nuclear receptor subfamily 1 group I member 2 (Rattus norvegicus), sequence (Q9R1A7 whole entry, looked up): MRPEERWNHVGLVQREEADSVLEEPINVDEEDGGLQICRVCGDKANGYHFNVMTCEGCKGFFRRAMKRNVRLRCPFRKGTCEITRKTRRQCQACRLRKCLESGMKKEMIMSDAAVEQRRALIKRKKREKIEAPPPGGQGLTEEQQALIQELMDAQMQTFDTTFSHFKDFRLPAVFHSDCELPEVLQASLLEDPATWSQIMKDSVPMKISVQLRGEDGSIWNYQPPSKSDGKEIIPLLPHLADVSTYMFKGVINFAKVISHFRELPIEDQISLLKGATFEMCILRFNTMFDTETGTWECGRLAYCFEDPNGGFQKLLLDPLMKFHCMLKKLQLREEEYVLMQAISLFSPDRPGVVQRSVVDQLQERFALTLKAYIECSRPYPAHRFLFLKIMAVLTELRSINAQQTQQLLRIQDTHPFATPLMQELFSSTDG

For the compound `Cn1c(CCCC(=O)O)nc2cc(N(CCCl)CCCl)ccc21`, the Potency entry in the assay on Es-2, with HeLa, in the assay on Hek293T, with JEG-3, in the assay with OV90 and in the assay with PA-1 was “inactive” throughout. Moreover, the Potency result in the assay on SKOV3, in the assay on Tov-21-G and in the assay with Tov112D was “inactive” throughout. The values for the activity, negative = cell killing in assay [1] (setting [4]) and in [1] (setting [5]) were -8.98% and -16.3%, respectively.
For the compound `CNCC(O)c1ccc(O)cc1` (stereo not drawn), the Potency entry in the assay with Es-2, with HeLa, with Hek293T, with JEG-3, with OV90 and in the assay on PA-1 was “inactive” each time. The Potency entry in the assay on SKOV3, in the assay on Tov-21-G and in the assay with Tov112D was “inactive” each time. For the same compound, the activity, negative = cell killing was 9.4% in assay [1] (at 21.2 µM (top of the series), tumour line B); 0.215% in assay [1] (at 21.2 µM (top of the series), tumour line D); -26.2% in [1] (at 21.3 µM (top of the series), tumour line A). Besides, the max response in assay [2] was -0.194%. In addition, the compound was classed as inactive in [3].
For the compound `CCCN1CCC[C@@H]2Cc3[nH]ncc3C[C@H]21`, the Potency entry in the assay on Es-2, with HeLa, in the assay with Hek293T, in the assay with JEG-3, with OV90 and in the assay with PA-1 was “inactive” throughout. For the same compound, the Potency result with SKOV3, with Tov-21-G, in the assay on Tov112D and in the assay with astro was “inactive” each time. For the same compound, the activity, negative = cell killing in assay [1] (setting [4]) was -3.57%; in assay [1] (setting [5]) it was -3.31%.
As to `Cc1ccc2c(c1)C1CN(C)CCC1N2` (stereo not drawn), the Potency entry in the assay with Es-2, in the assay on HeLa, with Hek293T, in the assay with JEG-3, in the assay on OV90 and in the assay on PA-1 was “inactive” throughout. For the same compound, the Potency entry in the assay with SKOV3, with Tov-21-G, with Tov112D and with astro was “inactive” in each case. Besides, the activity, negative = cell killing in assay [1] (setting [4]) was -7.68%; in [1] (setting [5]), -17.4%.
With `O=[N+]([O-])c1cc([As](=O)(O)O)ccc1O`, the Potency result in the assay with Es-2, in the assay on HeLa, with Hek293T, in the assay on JEG-3, in the assay with OV90 and in the assay on PA-1 was “inactive” in each case. For the same compound, the Potency entry with SKOV3, in the assay with Tov-21-G and in the assay with Tov112D was “inactive” in each case.
Turning to `C[C@]12C/C(=C/O)C(=O)C[C@@H]1CC[C@@H]1[C@@H]2CC[C@@]2(C)[C@H]1CC[C@]2(C)O`, the Potency entry in the assay on Es-2, in the assay on HeLa, in the assay with Hek293T, in the assay on JEG-3, in the assay on OV90 and with PA-1 was “inactive” each time. The Potency result in the assay on SKOV3, in the assay on Tov-21-G and with Tov112D was “inactive” in each case. Besides, the activity, negative = cell killing was -10.4% in [1] (setting [4]) and -15.9% in assay [1] (setting [5]). For the same compound, in [2], the max response was -5.34% and -0.621%. Further, the result in [3] was inactive.
Turning to `OCCOc1ccccc1`, the Potency entry with Es-2, in the assay with HeLa, in the assay on Hek293T, in the assay on JEG-3, with OV90 and in the assay on PA-1 was “inactive” each time. For the same compound, the Potency entry with SKOV3, with Tov-21-G and with Tov112D was “inactive” each time. Besides, the activity, negative = cell killing in [1] (setting [4]) is 3.03% and -11.2%; in assay [1] (setting [5]) it was -21.5% and 1.35%; in [1] (setting [6]), -19.1%. Moreover, the call in [3] was inactive.
As for `CCC1(C2=NCCN2)Cc2ccccc2O1` (stereo not drawn), the Potency entry with Es-2, in the assay on HeLa, with Hek293T, in the assay with JEG-3, in the assay on OV90 and in the assay on PA-1 was “inactive” each time. The Potency result in the assay on SKOV3, in the assay on Tov-21-G and in the assay with Tov112D was “inactive” throughout. Besides, the figures for the activity, negative = cell killing in assay [1] (setting [4]) and in assay [1] (setting [5]) were -22.3% and -18%, respectively. In [1] (tumour line A), the Potency is 7.08 µM (active).
Regarding `NN=C(N)N`, the Potency result in the assay on Es-2, with HeLa, in the assay with Hek293T, in the assay on JEG-3, in the assay with OV90 and with PA-1 was “inactive” throughout. Moreover, the Potency result in the assay with SKOV3, in the assay with Tov-21-G, in the assay on Tov112D and in the assay with astro was “inactive” throughout. The results for the activity, negative = cell killing in assay [1] (setting [4]), in assay [1] (setting [5]) and in [1] (setting [6]) were -4.67%, 9.02% and -2.8%, respectively.
Take `CC(=O)[C@H]1CC[C@H]2[C@@H]3CC[C@H]4C[C@H](O)CC[C@]4(C)[C@H]3C(=O)C[C@]12C`: the Potency result in the assay with Es-2, with HeLa, in the assay on Hek293T, in the assay with JEG-3, in the assay with OV90 and with PA-1 was “inactive” in each case. Besides, the Potency result with SKOV3, in the assay on Tov-21-G and with Tov112D was “inactive” each time. The activity, negative = cell killing in [1] (setting [4]) is -8.44%; in assay [1] (setting [5]), -5.23%.
For the compound `CCOP(=S)(OCC)Oc1cc(C)nc(C(C)C)n1`, the Potency result with Es-2, in the assay with HeLa, with Hek293T, in the assay on JEG-3, with OV90 and with PA-1 was “inactive” each time. Moreover, the Potency entry in the assay with SKOV3, in the assay with Tov-21-G and with Tov112D was “inactive” throughout. In addition, the activity, negative = cell killing was -12.9% in [1] (setting [4]), 4.41% in assay [1] (setting [5]) and -24.4% in [1] (setting [6]). Also, the max response in assay [2] is 3.69% and 1.39%.
Take `CC(C)NCC(O)c1ccccc1Cl` (stereo not drawn): the Potency result in the assay on Es-2, with HeLa, in the assay with Hek293T, in the assay on JEG-3, with OV90 and in the assay on PA-1 was “inactive” in each case. Besides, the Potency entry in the assay with SKOV3, in the assay with Tov-21-G, in the assay on Tov112D and in the assay on astro was “inactive” in each case. The activity, negative = cell killing was -16.7% in [1] (setting [4]) and -18.1% in [1] (setting [5]).
In the case of `Clc1cccc(N2CCNCC2)c1`, the Potency result in the assay on Es-2, in the assay on HeLa, in the assay with Hek293T, with JEG-3, in the assay with OV90 and in the assay with PA-1 was “inactive” in each case. In addition, the Potency result in the assay on SKOV3, with Tov-21-G and in the assay on Tov112D was “inactive” in each case. The activity, negative = cell killing in assay [1] (setting [4]) was -20%. Also, the Potency in assay [1] (tumour line A) was 35.5 µM (active).
Take `NP(N)(=O)NC(=O)c1ccc(F)cc1`: the Potency result in the assay on Es-2, in the assay with HeLa, with Hek293T, in the assay on JEG-3, in the assay on OV90 and in the assay with PA-1 was “inactive” throughout. The Potency result with SKOV3, in the assay on Tov-21-G and in the assay on Tov112D was “inactive” each time. The figures for the activity, negative = cell killing in assay [1] (setting [4]), in assay [1] (setting [5]) and in assay [1] (setting [6]) were -10%, -14.8% and -25.8%, respectively.
Take `N[C@@H]1C[C@H]1c1ccccc1`: the Potency result in the assay with Es-2, in the assay with HeLa, in the assay with Hek293T, in the assay with JEG-3, with OV90 and with PA-1 was “inactive” throughout. Further, the Potency entry in the assay with SKOV3, in the assay with Tov-21-G and with Tov112D was “inactive” each time. The activity, negative = cell killing in assay [1] (setting [4]) was -7.72%; in assay [1] (setting [5]), -6.02%.
`O=C(O)C(=O)c1cn(Cc2ccccc2)c2ccc(-c3ccc(OC(F)(F)F)cc3)cc12`: the Potency entry with Es-2, with HeLa, with Hek293T, in the assay with JEG-3, with OV90 and in the assay on PA-1 was “inactive” each time. The Potency result with SKOV3, in the assay on Tov-21-G and in the assay on Tov112D was “inactive” throughout.
